# Laboratory results from PubChem BioAssay (NCATS).
# Values without a mark were called inactive. Inconclusive results are not listed. Where a call stands in place of a potency, no number is given. Active and inactive are the calls of the source. Unless noted, calls follow the shape of the dose curve; as a rule, active = well fitted curve in the direction sought with a large enough effect; inconclusive = small, poorly fitted or top-dose-only effect, or another doubt; inactive = no such curve, though single readings can be large; an effect the other way counts as inactive or inconclusive.
# How the values were obtained:
# [1] = biological target: Cytochrome P450 2C19 (Homo sapiens) (UniProt P33261); assay: qHTS Assay for Inhibitors and Substrates of Cytochrome P450 2C19 (AID 899); settings: recombinant CYP2C19, luciferin-H EGE luminescence; series mostly up to 57.1 µM; also: nearly all actives have a fitted effect of over 60% in size; also: potency is read from the fitted curve at half-maximal effect
# In short: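 Luminescent read-out of luciferin formed from Luciferin-H EGE (10uM, equal to KM). Enzyme 5nM in 50mM KPO4; compound added, 10 min at 37C, then NADPH regenerating system for 60 min at 37C. Full inhibition defined by 57uM ketoconazole.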
# [2] = qHTS Assay for Identification of Small Molecule Agonists for Thrombopoietin (TPO) Signaling Pathway (AID 917); settings: TPO signaling pathway reporter cells, agonist qHTS, stimulated with TPO at its EC50; series mostly up to 38.5 µM
# In short: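 Luciferase reporter (Glycoprotein IIb promoter) in IL-3-deprived Ba/F3 cells carrying human TPO receptor; compounds co-added with 26 pM TPO, incubated 24 h, 37 C. Steadylite luminescence measured after 10 min.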
# [3] = biological target: Muscarinic acetylcholine receptor M1 (Rattus norvegicus) (UniProt P08482); assay: qHTS Assay for Antagonists of Acetylcholine Muscarinic M1 Receptor: Kinetic Measurement of Intracellular Calcium Response (AID 943); settings: M1-expressing cells, kinetic intracellular calcium fluorescence; series mostly up to 35.3 µM; also: nearly all actives have a fitted effect of over 75% in size; also: potency is read from the fitted curve at half-maximal effect
# In short: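 Read-out: peak over basal Fluo-4 fluorescence, kinetic at 1 Hz for 4 min after EC80 carbachol (100 nM final). Rat M1-CHO cells, dye loaded 1 h at 37C, compound added 10 min before agonist.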
# [4] = Confirmation and Secondary Assay for Modulators of Hemoglobin Beta Chain Splicing at IVS2 654 locus (AID 910); settings: HeLa EGFP-654 splicing reporter, GFP fluorescence, 48 h; series mostly up to 46.1 µM;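 also: HeLa cells stably carrying EGFP split by mutant beta-globin IVS2-654 intron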
# In short: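 HeLa cells stably expressing EGFP interrupted by β-globin IVS2-654 intron, seeded overnight in Opti-MEM/2% FCS, then treated 2 days at 37 °C. Restored splicing read as total peak GFP intensity per well by laser scanning cytometry (488 nm excitation, 500–520 nm emission); 500 nM antisense PNA as control.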
# [5] = Confirmation and Secondary Assay for Modulators of Hemoglobin Beta Chain Splicing at IVS2 705 locus (AID 930); settings: HeLa EGFP-705 splicing reporter, GFP fluorescence, 48 h; series mostly up to 46.1 µM;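 also: HeLa cells stably expressing the EGFP-705 splicing reporter; GFP fluorescence per well restored by corrected splicing of the IVS2-705 intron in EGFP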
# In short: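 First, HeLa EGFP-705 cells are seeded at 500/well in Optimem with 2% FCS and left overnight. Next, compound or DMSO is added for 2 days. Finally wells are laser-scanned and total peak GFP intensity scored.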
# [6] = biological target: Muscarinic acetylcholine receptor M1 (Rattus norvegicus) (UniProt P08482); assay: qHTS Assay for Antagonists of Acetylcholine Muscarinic M1 Receptor: Measurement of IP-One Response (AID 944); settings: CHO-M1 cells, IP-One HTRF, antagonist mode; series mostly up to 46.1 µM; also: nearly all actives have a fitted effect of over 75% in size
# In short: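 Read-out: HTRF competition between d2-IP1 and Eu-cryptate anti-IP1 antibody, emission 620 and 665 nm. Stimulus was carbachol, EC80 (200 nM), for 30 min in M1-CHO cells (rat receptor), after 10 min compound pre-treatment.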
# [7] = qHTS Assay for Identification of Small Molecule Agonists for Hypoxia Response Element Signaling Pathway (AID 914; active = well fitted activation curve with a large enough effect in the signal ratio, with a control signal flat, not every such curve was filed as active; the % refers to the signal ratio; also: potency is read from the fitted curve at half-maximal effect); settings: ME-180 (cervical carcinoma) HRE-bla reporter, beta-lactamase ratio, CoCl2, 17 h; activation: hits give high values
# In short: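 Positive modulation of EC50 CoCl2-induced hypoxia response element signaling is measured in ME-180 cells with a beta-lactamase reporter. Compounds are titrated, incubation runs 17 hours, and %Activity derives from the blue/green ratio.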
# [8] = qHTS Assay for Identification of Small Molecule Antagonists for Thrombopoietin (TPO) Signaling Pathway (AID 918); settings: TPO-dependent cell signaling reporter, antagonist mode; also: potency is read from the fitted curve at half-maximal effect; nearly all actives have a fitted effect of over 60% in size
# In short: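 Luminescence read-out: GPIIb-promoter luciferase in Ba/F3 cells carrying human TPO receptor. Compounds added with 26 pM TPO (EC50), 24 hrs, 37 C, 5% CO2; cells deprived of IL-3 overnight beforehand. Inhibition of signal scored.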
# Cytochrome P450 2C19 (Homo sapiens), sequence (P33261 whole entry, looked up): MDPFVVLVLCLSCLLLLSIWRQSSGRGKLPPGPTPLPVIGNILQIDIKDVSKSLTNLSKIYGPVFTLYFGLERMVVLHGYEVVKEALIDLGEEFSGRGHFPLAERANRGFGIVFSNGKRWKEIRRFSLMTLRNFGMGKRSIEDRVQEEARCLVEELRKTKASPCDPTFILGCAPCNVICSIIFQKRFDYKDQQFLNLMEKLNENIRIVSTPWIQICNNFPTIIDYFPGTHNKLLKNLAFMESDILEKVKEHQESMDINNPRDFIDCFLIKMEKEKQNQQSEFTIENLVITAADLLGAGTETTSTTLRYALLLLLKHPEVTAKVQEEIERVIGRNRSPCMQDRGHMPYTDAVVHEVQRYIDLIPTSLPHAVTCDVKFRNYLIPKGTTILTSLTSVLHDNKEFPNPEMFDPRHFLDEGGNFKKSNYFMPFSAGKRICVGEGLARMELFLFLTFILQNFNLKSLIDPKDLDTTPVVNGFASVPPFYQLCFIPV
# Muscarinic acetylcholine receptor M1 (Rattus norvegicus), sequence (P08482 whole entry, looked up): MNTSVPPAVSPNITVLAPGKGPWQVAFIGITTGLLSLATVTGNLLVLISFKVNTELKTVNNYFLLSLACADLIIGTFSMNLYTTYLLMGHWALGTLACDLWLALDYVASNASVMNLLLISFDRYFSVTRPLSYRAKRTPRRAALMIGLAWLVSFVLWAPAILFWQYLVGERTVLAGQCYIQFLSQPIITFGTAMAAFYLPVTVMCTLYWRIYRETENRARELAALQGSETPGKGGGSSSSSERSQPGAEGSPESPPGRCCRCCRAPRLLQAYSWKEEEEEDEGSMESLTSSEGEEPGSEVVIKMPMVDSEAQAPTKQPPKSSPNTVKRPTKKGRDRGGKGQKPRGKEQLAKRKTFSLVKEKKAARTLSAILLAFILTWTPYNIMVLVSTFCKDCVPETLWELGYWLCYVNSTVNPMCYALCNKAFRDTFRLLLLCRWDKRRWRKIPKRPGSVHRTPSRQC
compound,measurement,setting,value
COCc1nc2c([nH]1)c(=O)n(C)c(=O)n2CC(C)C,Potency,[1],inactive
same,Potency,[2],inactive
same,Potency,[3],inactive
N=C(N)SCCN,Potency,[1],inactive
same,Potency,[4],inactive
same,Potency,[2],inactive
same,outcome,[5],inactive
same,Potency,[6],inactive
O=c1[nH]c(=O)c2nc3ccccc3nc2[nH]1,Potency,[1],inactive
same,Potency,[2],inactive
same,Potency,[3],inactive
same,Potency,[6],inactive
CC(=O)NNC(=O)N1Cc2ccccc2Oc2ccc(Cl)cc21,Potency,[1],inactive
CN(C)CCC(c1ccc(Br)cc1)c1ccccn1 (stereo not given),Potency,[4],inactive
same,outcome,[5],inactive
Oc1cc(O)c2c(c1)O[C@H](c1ccc(O)c(O)c1)[C@@H](O)C2,Potency,[1],inactive
Cn1c(=O)c2[nH]c(C3CCCC3)nc2n(C)c1=O,Potency,[4],inactive
same,activation,[7],-4.29%
same,Potency,[2],inactive
same,outcome,[5],inactive
same,Potency,[3],inactive
same,Potency,[6],inactive
O=c1cc(-c2ccccc2)[nH]c2nc(Cl)ccc12,Potency,[1],inactive
same,Potency,[2],inactive
same,Potency,[3],inactive
CC(C)Cn1c(=O)n(C)c(=O)c2[nH]cnc21,Potency,[4],inactive
same,Potency,[2],inactive
same,outcome,[5],inactive
same,Potency,[3],inactive
same,Potency,[6],inactive
NC(N)=NC(N)=Nc1ccccc1,Potency,[1],inactive
same,Potency,[4],inactive
same,Potency,[2],inactive
same,outcome,[5],inactive
same,Potency,[3],inactive
CCn1c(=O)[nH]c2cc(Cl)c(Cl)cc21,Potency,[1],inactive
same,Potency,[2],inactive
same,Potency,[3],inactive
same,Potency,[6],inactive
C[C@](Cc1ccc(O)c(O)c1)(NN)C(=O)O,Potency,[1],inactive
Cn1ccnc1,Potency,[1],inactive
same,Potency,[2],inactive
same,Potency,[3],inactive
same,Potency,[6],inactive
O=C(N[C@@H](Cc1ccccc1)C(=O)CCl)OCc1ccccc1,Potency,[1],5.01 µM (active)
same,Potency,[8],2.51 µM (active)
same,Potency,[3],inactive
same,Potency,[6],inactive
NCCCCN=C(N)N,Potency,[4],inactive
same,Potency,[2],inactive
same,outcome,[5],inactive
same,Potency,[3],inactive
same,Potency,[6],inactive
C=C1C(=O)O[C@@H]2[C@H]3O[C@]3(C)CCC=C(C)CC[C@@H]12,Potency,[1],inactive
OC1(c2ccc(Cl)cc2)CCN(Cc2c[nH]c3ccccc23)CC1,Potency,[1],inactive
O=C(c1ccc2c(c1)OCCO2)N1CCCCC1,Potency,[1],inactive
C[C@H](NC(=O)/C(C#N)=C/c1ccc(O)c(O)c1)c1ccccc1,Potency,[1],inactive
same,Potency,[3],inactive
same,Potency,[6],inactive
CNC(=O)c1cc2c(cn1)[nH]c1ccccc12,Potency,[1],inactive
same,Potency,[3],inactive
O=C(O)c1cc2cc(F)ccc2[nH]1,Potency,[1],inactive
same,Potency,[4],inactive
same,Potency,[2],inactive
same,outcome,[5],inactive
same,Potency,[3],inactive
Nc1nc2ccc(Cl)cc2c2nc(-c3ccco3)nn12,Potency,[1],inactive
same,Potency,[3],inactive
same,Potency,[6],inactive
NC(N)=[N+]1CCc2ccccc2C1,Potency,[2],inactive
same,Potency,[3],inactive
O=C(OCCN1CCOCC1)C1(c2ccccc2)CCCCC1,Potency,[2],inactive
same,Potency,[3],2 µM (active)
CCCn1c(=O)c2c(ncn2C)n(CCC)c1=O,activation,[7],3.52%
same,Potency,[2],inactive
same,Potency,[3],inactive
CC(C)(CO)Cc1cc(C(C)(C)C)c(O)c(C(C)(C)C)c1,Potency,[7],12.6 µM (active)
same,Potency,[2],inactive
same,Potency,[3],inactive
same,Potency,[6],inactive
COc1cc(CC(=O)O)ccc1O,Potency,[2],inactive
O=c1ccc2c(OCCCCc3ccccc3)c3ccoc3cc2o1,Potency,[2],inactive
COc1ccc2c(c1)c(CC(=O)O)c(C)n2C(=O)c1ccccc1,Potency,[2],inactive
same,Potency,[3],inactive
NC(=O)CC[C@H](N)C(=O)O,Potency,[4],inactive
same,outcome,[5],inactive
Nc1ccc(N2C(=O)c3ccccc3C2=O)c(Cl)c1,activation,[7],-21.1%
same,Potency,[2],inactive
COc1ccc(C(=O)NCc2cccnc2)cc1C(=O)NCc1cccnc1,Potency,[2],inactive
same,Potency,[3],inactive
Cc1cc2c(cc1Cl)N(C(=O)Nc1ccnc3ccccc13)CC2,Potency,[2],inactive
same,Potency,[3],inactive
O=C1OC(=O)C2C3CCC(O3)C12 (stereo not given),Potency,[4],inactive
same,outcome,[5],inactive
O=c1[nH]c2ccccc2c2ccccc12,Potency,[2],inactive
COc1ccccc1N1CCN(CCCCN2C(=O)c3ccccc3C2=O)CC1,Potency,[2],inactive
CCCCCCC/C=C\CCCCCCCCC(=O)O,activation,[7],-14%
same,Potency,[2],inactive
same,Potency,[3],inactive
same,Potency,[6],inactive
C=C(C)C1CC=C(C(=O)O)CC1 (stereo not given),Potency,[4],inactive
same,outcome,[5],inactive
Fc1ccc(CN(C2=NCCN2)c2c(Cl)cccc2Cl)cc1,Potency,[2],inactive
N[C@@H](Cc1ccc(O)c(I)c1)C(=O)O,Potency,[2],inactive
same,Potency,[3],inactive
c1ccc2c(c1)CC(N1CCN(c3cccc4c3OCCO4)CC1)C2,Potency,[2],inactive
c1ccc(C2CN3CCSC3=N2)cc1 (stereo not given),Potency,[4],inactive
same,outcome,[5],inactive
CC1=C(/C=C/C(C)=C/C=C/C(C)=C\C(=O)O)C(C)(C)CCC1,Potency,[4],inactive
same,outcome,[5],inactive
